Data published in PubChem BioAssay (NCI).
This is part of a sample that, as a whole, favours compounds with a hit. Of some 83,000 tested, about 20% had one in any assay.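 For each line, cells grew in 96-well plates with the test compound present at a single concentration for 48 hours.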 Active and inactive are the calls of the source. How the source made its calls: active means growth percent below 10; inactive means the rest.

How the values were obtained:
Experiment in all cases: NCI-60 one-dose screen, 48 h (100 = growth as untreated, 0 = no growth, -100 = all killed)
Settings in all cases: 10 µM
HT29 colon = tested on: HT29 colon
SNB-75 CNS = tested on: SNB-75 CNS
SNB-19 CNS = tested on: SNB-19 CNS
U251 CNS = tested on: U251 CNS
PC-3 prostate = tested on: PC-3 prostate
SK-MEL-5 melanoma = tested on: SK-MEL-5 melanoma
UACC-62 melanoma = tested on: UACC-62 melanoma
LOX IMVI melanoma = tested on: LOX IMVI melanoma
SK-MEL-28 melanoma = tested on: SK-MEL-28 melanoma
SK-MEL-2 melanoma = tested on: SK-MEL-2 melanoma

Measured: growth

COc1ccc(OC)c(/C=C/c2nc(SCc3ccccc3)n(-c3ccc(Cl)cc3)n2)c1
inactive: HT29 colon 63.1% | SNB-75 CNS 59.6% | SNB-19 CNS 61.4% | U251 CNS 38.7% | PC-3 prostate 35.6% | SK-MEL-5 melanoma 45.2% | UACC-62 melanoma 33.9% | LOX IMVI melanoma 32.4% | SK-MEL-28 melanoma 71.5% | SK-MEL-2 melanoma 69.2%

CCN(CC)CCOc1nc2ccccc2c2c1-c1ccc(OC)cc1C2=O
active: HT29 colon -12.9% | SNB-75 CNS 1.69% | U251 CNS -10.8% | PC-3 prostate 7.51% | SK-MEL-5 melanoma -84% | UACC-62 melanoma 8.63% | LOX IMVI melanoma -47.2% | SK-MEL-28 melanoma 4.25% | SK-MEL-2 melanoma -2.62%
inactive: SNB-19 CNS 24.6%

Cc1cs/c(=N\NC(=O)c2cc(-c3cc4ccccc4o3)nn2-c2ccccc2)n1-c1ccccc1
inactive: HT29 colon 93.6% | SNB-75 CNS 89.7% | SNB-19 CNS 92.8% | U251 CNS 87.6% | PC-3 prostate 114% | SK-MEL-5 melanoma 42.5% | UACC-62 melanoma 79.6% | LOX IMVI melanoma 82.7% | SK-MEL-28 melanoma 102% | SK-MEL-2 melanoma 91.6%

COc1cc(Cl)cc(-c2nn(-c3cccc(NC(=O)c4ccc(Cl)c(Cl)c4)c3)cc2-c2ccncc2)c1
inactive: HT29 colon 56.4% | SNB-75 CNS 50.6% | SNB-19 CNS 71.6% | U251 CNS 64.1% | PC-3 prostate 34% | SK-MEL-5 melanoma 78.5% | UACC-62 melanoma 75.4% | LOX IMVI melanoma 72.8% | SK-MEL-28 melanoma 87.7% | SK-MEL-2 melanoma 78.4%

CCCCN(CCCC)CCCCCCCCC(O)c1cc2ccccc2c2ccccc12 (stereo not given)
inactive: HT29 colon 32.9% | SNB-75 CNS 61.8% | SNB-19 CNS 67.9% | U251 CNS 49.3% | PC-3 prostate 45.2% | SK-MEL-5 melanoma 70% | UACC-62 melanoma 61.8% | LOX IMVI melanoma 49.2% | SK-MEL-28 melanoma 79.6% | SK-MEL-2 melanoma 84.7%

CCCCCCCCN(CCCCCCCC)CCCCCCCCCN1CCCc2cc(OC)ccc21
inactive: HT29 colon 84.8% | SNB-75 CNS 84.5% | SNB-19 CNS 98.3% | U251 CNS 90.7% | PC-3 prostate 85.2% | SK-MEL-5 melanoma 109% | UACC-62 melanoma 86.8% | LOX IMVI melanoma 88.6% | SK-MEL-28 melanoma 101% | SK-MEL-2 melanoma 101%

CC(=O)c1nc2ccccc2n1CCNC(N)=O
inactive: HT29 colon 35.9% | SNB-75 CNS 24% | SNB-19 CNS 91.7% | U251 CNS 69.8% | PC-3 prostate 72% | SK-MEL-5 melanoma 82.7% | UACC-62 melanoma 86.6% | LOX IMVI melanoma 62.4% | SK-MEL-28 melanoma 89.6% | SK-MEL-2 melanoma 84%

COc1cc(-c2cc(/C=C/C(=O)c3ccc(F)c(F)c3)[nH]n2)cc(OC)c1OC
inactive: HT29 colon 53.7% | SNB-75 CNS 56.7% | SNB-19 CNS 67.8% | U251 CNS 41.5% | PC-3 prostate 11.7% | SK-MEL-5 melanoma 75.6% | UACC-62 melanoma 51.4% | LOX IMVI melanoma 55.9% | SK-MEL-28 melanoma 73.4% | SK-MEL-2 melanoma 83.1%

NC(=S)N=Nc1c(O)c2ccccc2c2ccccc12
active: SK-MEL-5 melanoma -99% | UACC-62 melanoma -85.1% | LOX IMVI melanoma 1.8%
inactive: HT29 colon 98.4% | SNB-75 CNS 75.9% | SNB-19 CNS 38.7% | U251 CNS 26.1% | PC-3 prostate 47.2% | SK-MEL-28 melanoma 35% | SK-MEL-2 melanoma 89%

CCN1CCN(c2nc3ccccc3c3c(=O)c4ccccc4sc23)CC1
active: HT29 colon 9.96% | SK-MEL-5 melanoma 7.43% | UACC-62 melanoma 7.97%
inactive: SNB-75 CNS 44.5% | SNB-19 CNS 67.2% | U251 CNS 27.9% | PC-3 prostate 43.7% | LOX IMVI melanoma 23.5% | SK-MEL-28 melanoma 31.1% | SK-MEL-2 melanoma 98.5%

CN(C)C=Nc1cc(Cl)ccc1Cl
inactive: HT29 colon 100% | SNB-75 CNS 89.8% | SNB-19 CNS 95.3% | U251 CNS 115% | PC-3 prostate 99.8% | SK-MEL-5 melanoma 101% | UACC-62 melanoma 99.1% | LOX IMVI melanoma 102% | SK-MEL-28 melanoma 102% | SK-MEL-2 melanoma 97%

COc1cc(-c2nc(-c3nnc(-c4ccccc4Cl)o3)c3ccccn23)cc(OC)c1OC
inactive: HT29 colon 91.4% | SNB-75 CNS 79.4% | SNB-19 CNS 101% | U251 CNS 96.9% | PC-3 prostate 74.2% | SK-MEL-5 melanoma 80.2% | UACC-62 melanoma 69.8% | LOX IMVI melanoma 77.9% | SK-MEL-28 melanoma 94.6% | SK-MEL-2 melanoma 79%

COc1ccc2c(c1)O/C(=C\c1ncc([N+](=O)[O-])n1C)C2=O
active: HT29 colon -13.6% | SNB-75 CNS 3.5% | SNB-19 CNS 2.04% | U251 CNS -12.6% | PC-3 prostate 7.52% | SK-MEL-5 melanoma -94.2% | UACC-62 melanoma -85.1% | LOX IMVI melanoma -29.2% | SK-MEL-28 melanoma -31.9% | SK-MEL-2 melanoma -54.5%

Cc1ccc(NC(=O)CSc2nc3ccccc3c(=O)n2CCc2ccccc2)c(C(=O)O)c1
inactive: HT29 colon 111% | SNB-75 CNS 84.3% | SNB-19 CNS 105% | U251 CNS 101% | PC-3 prostate 97.8% | SK-MEL-5 melanoma 105% | UACC-62 melanoma 99.9% | LOX IMVI melanoma 99.6% | SK-MEL-28 melanoma 108% | SK-MEL-2 melanoma 89.8%
